Laboratory results published in PubChem BioAssay (NCATS).
Values joined by “and” are separate entries in the source; they are usually repeats but may differ in a detail not shown here. Equal entries are not always repeated. Results filed as inconclusive are left out. Active and inactive are the calls of the source. Calls come from the whole dose curve; as a rule, active = well fitted curve in the direction sought with a large enough effect; inconclusive = small, poorly fitted or top-dose-only effect, or another doubt; inactive = no such curve, though single readings can be large; an effect the other way counts as inactive or inconclusive.

Columns and labels:
[1] = tested on: UISO; assay: qHTS assay to identify novel small-molecules to repurpose for Merkel cell carcinoma treatment (AID 1296009); settings: MCC and control cell lines, CellTiter-Glo viability, 72 h; series mostly up to 46 µM; note: nearly all actives have a fitted effect of over 60% in size; note: potency is the fitted concentration of half-maximal effect
Method in brief: (§1)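 qHTS format: cells treated with library compounds in DMSO across 8 (NPC) or 11 (MIPE) concentrations. Readout after 72 hr at 37 degree celsius was CellTiter-Glo luminescence.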

[2] = tested on: WaGa; assay: as above; settings: MCC and control cell lines, CellTiter-Glo viability, 72 h; series mostly up to 46 µM
Method in brief: as §1

[3] = tested on: C33A; assay: Primary qHTS to identify gynecologic anti-cancer compounds using libraries of approved drugs and bioactive compounds (AID 1345084); settings: Gynecologic cancer cell panel viability, ATPlite luminescence, 48 h; series mostly up to 57.5 µM; note: nearly all actives have a fitted effect of over 55% in size; note: potency is the fitted concentration of half-maximal effect
Method in brief: (§2)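 Five-concentration response, 48 h; readout is ATP-driven luciferase luminescence.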

[4] = tested on: CAOV3; assay: as above; settings: Gynecologic cancer cell panel viability, ATPlite luminescence, 48 h; series mostly up to 57.5 µM
Method in brief: as §2

[5] = tested on: CASKI; assay: as above; settings: Gynecologic cancer cell panel viability, ATPlite luminescence, 48 h; series mostly up to 57.5 µM
Method in brief: as §2

[6] = tested on: Es-2; assay: as above; settings: Gynecologic cancer cell panel viability, ATPlite luminescence, 48 h; series mostly up to 57.5 µM
Method in brief: as §2

[7] = tested on: HeLa; assay: as above; settings: Gynecologic cancer cell panel viability, ATPlite luminescence, 48 h; series mostly up to 57.5 µM
Method in brief: as §2

[8] = tested on: Hek293T; assay: as above; settings: Gynecologic cancer cell panel viability, ATPlite luminescence, 48 h, control line for the selectivity index; series mostly up to 57.5 µM
Method in brief: as §2

[9] = tested on: JEG-3; assay: as above; settings: Gynecologic cancer cell panel viability, ATPlite luminescence, 48 h; series mostly up to 57.5 µM
Method in brief: as §2

[10] = tested on: OV90; assay: as above; settings: Gynecologic cancer cell panel viability, ATPlite luminescence, 48 h; series mostly up to 57.5 µM
Method in brief: as §2

[11] = tested on: PA-1; assay: as above; settings: Gynecologic cancer cell panel viability, ATPlite luminescence, 48 h; series mostly up to 57.5 µM
Method in brief: as §2

[12] = tested on: SKOV3; assay: as above; settings: Gynecologic cancer cell panel viability, ATPlite luminescence, 48 h; series mostly up to 57.5 µM
Method in brief: as §2

[13] = tested on: Tov-21-G; assay: as above; settings: Gynecologic cancer cell panel viability, ATPlite luminescence, 48 h; series mostly up to 57.5 µM
Method in brief: as §2

[14] = tested on: Tov112D; assay: as above; settings: Gynecologic cancer cell panel viability, ATPlite luminescence, 48 h; series mostly up to 57.5 µM
Method in brief: as §2

[15] = Drug repurposing screens with cells derived from glioblastoma tumor samples (AID 1345199); settings: GBM patient neurospheres viability, ATP luminescence, 48 h; note: nearly all actives have a fitted effect of over 40% in size
Method in brief: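 Four patient lines of CD133+ GBM neurospheres were screened at several concentrations; hits were retested in those lines plus three slower-growing GBM lines, using 48-hour treatment and ATP-based viability.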

[16] = qHTS assay to identify inhibitors of the type 1 interferon - major histocompatibility complex class I in skeletal muscle: Counter screen cell viability and HiBit confirmation (AID 1347412); settings: iHSKM muscle cells + IFN-b, HiBiT or CellTiter-Glo, 24 h; for activity change, negative = inhibition: at 45.9 µM (top of the series); note: potency is the fitted concentration of half-maximal effect; for all read-outs here: nearly all actives have a fitted effect of over 60% in size
Method in brief: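 Luminescence read-out: Nano-Glo HiBiT lytic signal from C-terminally HiBiT-tagged HLA-B in CRISPR-edited human myoblasts, plus CellTiter Glo ATP as viability counter screen. IFN-beta 4.0 ng/ml; 24 hrs treatment at 37 C, 5% CO2.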

[17] = at 20 µM (top of the series), tumour line C
[18] = at 21.2 µM (top of the series), tumour line B
[19] = at 21.2 µM (top of the series), tumour line D
[20] = at 21.3 µM (top of the series), tumour line A
[21] = at 45.9 µM (top of the series), tumour line B
[22] = at 45.9 µM (top of the series), tumour line D
[23] = at 46 µM (top of the series), tumour line A
[24] = at 46.1 µM (top of the series), tumour line C
% is set by controls: 0 for no effect and ±100 for the full control effect.

CCN(CC)CCOC(=O)c1ccc(N)cc1
inactive: Potency [1] | Potency [2] | Potency [3] | Potency [4] | Potency [5] | Potency [6] | Potency [7] | Potency [8] | Potency [9] | Potency [10] | Potency [11] | Potency [12] | Potency [13] | Potency [14] | activity, negative = cell killing [15, 17] 5.7% | activity, negative = cell killing [15, 18] -3.94% | activity, negative = cell killing [15, 19] 2% | activity, negative = cell killing [15, 20] -17.4%

CN(C)Cc1ccc(-c2nc3cccc4c3n2CCNC4=O)cc1
inactive: Potency [1] | Potency [2] | Potency [3] | Potency [5] | Potency [7] | Potency [9] | Potency [10] | Potency [12] | Potency [14]

CC[C@]1(O)C[C@@H]2CN(CCc3c([nH]c4ccccc34)[C@@](C(=O)OC)(c3cc4c(cc3OC)N(C)[C@H]3[C@@](O)(C(=O)OC)[C@H](OC(C)=O)[C@]5(CC)C=CCN6CC[C@]43[C@@H]65)C2)C1
active: Potency [1] 0.237 µM | Potency [2] 26.6 nM and 75 nM | Potency [3] 1.58 µM | Potency [6] 1.12 µM and 708 nM and 794 nM | Potency [7] 316 nM and 1.12 µM and 631 nM | Potency [9] 631 nM | Potency [10] 11.2 µM and 4.47 µM and 7.94 µM | Potency [11] 316 nM and 355 nM | Potency [13] 316 nM and 447 nM and 631 nM | Potency [14] 158 nM and 316 nM
inactive: Potency [4]

COc1ccc2c(Oc3ccc(NC(=O)c4c(C)n(CC(C)(C)O)n(-c5ccccc5)c4=O)nc3)ccnc2c1
active: Potency [11] 31.6 µM
inactive: Potency [1] | Potency [2] | Potency [3] | Potency [4] | Potency [5] | Potency [6] | Potency [7] | Potency [8] | Potency [9] | Potency [10] | Potency [14]

CC1(C)O[C@H]2C[C@@H]3[C@H]4CCC5=CC(=O)C=C[C@]5(C)[C@@]4(F)[C@@H](O)C[C@]3(C)[C@]2(C(=O)CO)O1
active: Potency [2] 13.2 µM
inactive: Potency [1] | activity, negative = cell killing [15, 21] -4.78% | activity, negative = cell killing [15, 22] 5.68% | activity, negative = cell killing [15, 23] -11.2% | activity, negative = cell killing [15, 24] 3.17%

COc1ccc(-c2oc3c(CC=C(C)C)c(OC4O[C@H](CO)[C@@H](O)[C@H](O)[C@@H]4O)cc(O)c3c(=O)c2OC2O[C@@H](C)[C@H](O)[C@@H](O)[C@@H]2O)cc1 (some centres not stated)
inactive: Potency [2]

Oc1ccc(C2=Cc3ccc(O)cc3OC2)cc1
active: Potency [2] 2.35 µM

O=C(CCCCCCC(=O)Nc1ccccc1)NO
inactive: activity change, negative = inhibition ([16]; Viability) 2.12%
active: Potency [1] 14.8 µM | Potency [3] 6.31 µM and 14.1 µM | Potency [6] 7.08 µM and 12.6 µM | Potency [7] 8.91 µM and 10 µM | Potency [9] 3.98 µM and 8.91 µM | Potency [12] 3.16 µM and 12.6 µM | Potency [13] 11.2 µM and 5.01 µM | Potency [14] 7.08 µM and 11.2 µM | Potency ([16]; HiBiT) 3.52 µM

C[N+]1(C)[C@@H]2CC(OC(=O)[C@H](CO)c3ccccc3)C[C@H]1[C@H]1O[C@@H]12 (some centres not stated)
inactive: Potency [1] | Potency [2] | activity, negative = cell killing [15, 21] -9.31% | activity, negative = cell killing [15, 22] -20.1% | activity, negative = cell killing [15, 23] -28.4% | activity, negative = cell killing [15, 24] -22.8%

CO[C@H]1C(=O)[C@]2(C)[C@@H](OC)C[C@H]3OC[C@@]3(OC(C)=O)[C@H]2[C@H](OC(=O)c2ccccc2)[C@]2(O)C[C@H](OC(=O)[C@H](O)[C@@H](NC(=O)OC(C)(C)C)c3ccccc3)C(C)=C1C2(C)C
inactive: Potency [1] | Potency [2] | activity change, negative = inhibition ([16]; Viability) -18.6%

Cc1ccc(C(C)(O)c2nc3ccccc3s2)c(C)c1 (configuration not stated)
active: Potency [2] 7.43 µM

Oc1ccc(C2CCN(c3ccnc4ccccc34)CC2)cc1O
inactive: Potency [1] | activity change, negative = inhibition ([16]; Viability) -0.0528%

Cc1c[nH]c(C=C2C(=O)Nc3ccccc32)c1CCC(=O)O
inactive: Potency [2]

CN(C)Cc1cccc(N=C(c2ccccc2)c2c(O)[nH]c3cc(C(=O)N(C)C)ccc23)c1
inactive: Potency [2]

CC/C(=C(\c1ccccc1)c1ccc(OCCN(C)C)cc1)c1ccccc1
active: Potency [1] 21.1 µM
inactive: Potency [3] | Potency [5] | Potency [6] | Potency [7] | Potency [8] | Potency [9] | Potency [13] | Potency [14]

Cc1ccc(F)c(NC(=O)Nc2ccc(-c3cccc4[nH]nc(N)c34)cc2)c1
inactive: Potency [2]

NS(=O)(=O)c1cccc2c1C(=O)c1cccc(O)c1C2=O
active: Potency [1] 0.662 µM | Potency [2] 0.132 µM | Potency ([16]; HiBiT) 0.557 µM | Potency ([16]; Viability) 0.496 µM

CC(C)(C)NC(=O)Nc1cccc(Nc2ncc(F)c(NC(C)(C)CO)n2)c1
inactive: Potency [1] | Potency [3] | Potency [5] | Potency [6] | Potency [8] | Potency [9] | Potency [10] | Potency [11] | Potency [12] | Potency [13] | Potency [14]

CC(C(=O)O)c1ccc(-c2ccccc2)c(F)c1 (configuration not stated)
inactive: Potency [1] | Potency [2] | activity, negative = cell killing [15, 17] -24.7% | activity, negative = cell killing [15, 18] -12.6% | activity, negative = cell killing [15, 19] -11% | activity, negative = cell killing [15, 20] -20.3%

COc1cc(N2CCC(N3CCN(C)CC3)CC2)ccc1Nc1ncc(Cl)c(Nc2ccccc2S(=O)(=O)C(C)C)n1
inactive: Potency [1] | Potency [9]
active: Potency [5] 7.94 µM | Potency [7] 3.16 µM | Potency [11] 10 µM | Potency [13] 7.08 µM | Potency ([16]; HiBiT) 17.6 µM

CC(=O)Nc1ccc([C@H](C)C(=O)Nc2ncc(C(C)C)s2)cc1
active: Potency [1] 7.43 µM | Potency [3] 20 µM | Potency [6] 14.1 µM | Potency [8] 15.8 µM | Potency [11] 22.4 µM | Potency ([16]; HiBiT) 2.49 µM
inactive: Potency [4] | Potency [9] | Potency [12] | activity change, negative = inhibition ([16]; Viability) -0.582%

C=CCc1ccc(O)c(-c2ccc(O)c(CC=C)c2)c1
inactive: Potency [2]

CC=CCC(C)C(O)C1C(=O)NC(CC)C(=O)N(C)CC(=O)N(C)C(CC(C)C)C(=O)NC(C(C)C)C(=O)N(C)C(CC(C)C)C(=O)NC(C)C(=O)NC(C)C(=O)N(C)C(CC(C)C)C(=O)N(C)C(CC(C)C)C(=O)N(C)C(C(C)C)C(=O)N1C (configuration not stated)
inactive: Potency [2]

O=C(NCc1ccccc1)c1csc(Nc2ccncn2)n1
inactive: Potency [3] | Potency [5] | Potency [6] | Potency [7] | Potency [8] | Potency [9] | Potency [10] | Potency [11] | Potency [14] | activity change, negative = inhibition ([16]; Viability) -20.4%
active: Potency [1] 23.5 µM | Potency ([16]; HiBiT) 9.91 µM

O=c1c(-c2ccc(O)cc2)coc2cc(OC3O[C@H](CO)[C@H](O)[C@H](O)[C@H]3O)cc(O)c12 (some centres not stated)
inactive: Potency [2]

CS(=O)c1ccc(-c2nc(-c3ccc(F)cc3)c(-c3ccncc3)[nH]2)cc1 (configuration not stated)
inactive: Potency [1] | Potency [3] | Potency [5] | Potency [6] | Potency [7] | Potency [8] | Potency [9] | Potency [10] | Potency [11] | Potency [12] | Potency [13] | Potency [14]

COc1ccc(-c2nc(N3CCOCC3)c3sc(CN(C)c4ncc(C(=O)NO)cn4)cc3n2)cn1
active: Potency [1] 0.0235 µM | Potency [2] 0.0026 µM | Potency ([16]; HiBiT) 0.0279 µM

CC(C)n1nc(-c2ccc3oc(N)nc3c2)c2c(N)ncnc21
active: Potency [1] 0.0264 µM | Potency [5] 2.24 µM | Potency [7] 12.6 µM | Potency [8] 0.316 µM | Potency [10] 316 nM | Potency [13] 0.316 µM | Potency ([16]; HiBiT) 0.0991 µM
